Records with an inconclusive call do not appear. Calls of active or inactive are those of the source. How the source made its calls: active means hit-call score of the fitted dose curve at least 0.9, where 1 is the maximum; inconclusive means response in the unintended direction; inactive means score below 0.9.
Assays:
[1] = target: human Adrenergic, Beta 3 Receptor (Adrb3), ADRB3 (gene 155) (UniProt P13945); experiment: NVS_GPCR_hAdrb3: NovaScreen (NVS) G Protein-Coupled Receptor Assay for human Adrenergic, Beta 3 Receptor (Adrb3) (AID 2283262)
Chain of human Adrenergic, Beta 3 Receptor (Adrb3), ADRB3 (gene 155) (P13945 whole entry, looked up): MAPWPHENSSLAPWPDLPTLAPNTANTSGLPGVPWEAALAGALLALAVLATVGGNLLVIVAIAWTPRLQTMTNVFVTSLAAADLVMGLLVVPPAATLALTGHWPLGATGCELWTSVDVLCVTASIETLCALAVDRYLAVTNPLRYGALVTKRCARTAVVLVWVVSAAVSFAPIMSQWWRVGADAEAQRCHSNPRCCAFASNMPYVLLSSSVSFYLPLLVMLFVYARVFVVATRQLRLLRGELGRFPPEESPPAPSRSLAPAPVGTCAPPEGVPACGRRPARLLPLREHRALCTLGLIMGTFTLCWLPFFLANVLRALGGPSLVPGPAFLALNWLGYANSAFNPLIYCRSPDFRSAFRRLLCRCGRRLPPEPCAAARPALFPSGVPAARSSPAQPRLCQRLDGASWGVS
How it was run: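 Membranes from SK-N-MC cells pretreated with isoproterenol and 8-bromo-cAMP were used in a radioligand competitive displacement binding assay. Binding was read by filter-based scintillation counting 1 hour after dosing. Primary screening was in duplicate at 25 uM, with concentration series in follow-up.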

[2] = target: Neuropeptide Y receptor type 2 (Homo sapiens) (UniProt P49146); experiment: NVS_GPCR_hNPY2: NovaScreen (NVS) G Protein-Coupled Receptor Assay for human Neuropeptide Receptor Y2 (NPY2) (AID 2283277)
Chain of Neuropeptide Y receptor type 2 (Homo sapiens) (P49146 whole entry, looked up): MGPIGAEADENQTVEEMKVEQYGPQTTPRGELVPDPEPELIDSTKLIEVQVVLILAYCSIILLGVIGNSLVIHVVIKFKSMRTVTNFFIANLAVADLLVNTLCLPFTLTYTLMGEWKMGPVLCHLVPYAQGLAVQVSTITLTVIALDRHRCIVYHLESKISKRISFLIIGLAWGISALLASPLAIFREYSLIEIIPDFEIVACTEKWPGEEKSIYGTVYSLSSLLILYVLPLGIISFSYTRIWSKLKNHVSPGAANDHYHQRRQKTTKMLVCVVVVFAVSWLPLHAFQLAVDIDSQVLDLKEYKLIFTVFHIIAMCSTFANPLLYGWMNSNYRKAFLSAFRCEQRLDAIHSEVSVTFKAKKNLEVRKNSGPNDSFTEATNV
How it was run: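 Radioligand binding on membranes extracted from SK-N-MC cells, cell-free, read 1 h after dosing by filter-based scintillation counting. Loss of signal vs DMSO. Primary screen in duplicate at 25 uM; actives followed up in concentration-response up to 50 uM.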

[3] = target: human Dopamine Receptor D4.4 (DRD4.4), DRD4 (gene 1815) (UniProt P21917); experiment: NVS_GPCR_hDRD4.4: NovaScreen (NVS) G Protein-Coupled Receptor Assay for human Dopamine Receptor D4.4 (DRD4.4) (AID 2283264)
Chain of human Dopamine Receptor D4.4 (DRD4.4), DRD4 (gene 1815) (P21917 whole entry, looked up): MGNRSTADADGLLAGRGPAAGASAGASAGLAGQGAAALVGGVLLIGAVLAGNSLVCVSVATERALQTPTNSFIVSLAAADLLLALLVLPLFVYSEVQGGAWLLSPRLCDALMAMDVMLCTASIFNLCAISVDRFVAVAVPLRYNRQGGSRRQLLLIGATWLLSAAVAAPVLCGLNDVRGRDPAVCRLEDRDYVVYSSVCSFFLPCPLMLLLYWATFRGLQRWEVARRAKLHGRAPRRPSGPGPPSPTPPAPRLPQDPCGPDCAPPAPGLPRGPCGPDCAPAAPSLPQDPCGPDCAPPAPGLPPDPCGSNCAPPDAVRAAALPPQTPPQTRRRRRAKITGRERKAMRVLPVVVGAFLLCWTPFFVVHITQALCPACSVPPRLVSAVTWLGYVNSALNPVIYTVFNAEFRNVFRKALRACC
How it was run: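 Radioligand displacement on human DRD4.4 from CHO-derived membranes, 1 hour incubation, bound counts read by filtration and scintillation. Primary screen in duplicate at 25 uM; actives followed up in concentration series.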

[4] = target: human Endothelin Receptor Type A (ETA), EDNRA (gene 1909) (UniProt P25101); experiment: NVS_GPCR_hETA: NovaScreen (NVS) G Protein-Coupled Receptor Assay for human Endothelin Receptor Type A (ETA) (AID 2283265)
Chain of human Endothelin Receptor Type A (ETA), EDNRA (gene 1909) (P25101 whole entry, looked up): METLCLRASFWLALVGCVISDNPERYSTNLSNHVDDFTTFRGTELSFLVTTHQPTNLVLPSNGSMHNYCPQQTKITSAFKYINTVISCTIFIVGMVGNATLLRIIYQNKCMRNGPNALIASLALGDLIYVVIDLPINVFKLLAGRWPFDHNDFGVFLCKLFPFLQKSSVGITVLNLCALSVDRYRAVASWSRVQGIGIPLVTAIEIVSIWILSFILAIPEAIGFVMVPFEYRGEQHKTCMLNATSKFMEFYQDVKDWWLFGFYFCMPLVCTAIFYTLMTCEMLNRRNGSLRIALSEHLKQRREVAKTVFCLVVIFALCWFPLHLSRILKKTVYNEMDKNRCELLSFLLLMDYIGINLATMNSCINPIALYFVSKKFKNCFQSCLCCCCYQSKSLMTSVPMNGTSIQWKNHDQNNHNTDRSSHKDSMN
How it was run: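 Cell-free radioligand displacement using SH-SY5Y-derived protein, 3 h incubation, filter-based scintillation counting. Primary screen in duplicate at 25 uM; actives then run in concentration-response up to 50 uM; loss of binding fitted versus DMSO.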

[5] = target: human Endothelin Receptor Type B (ETB), EDNRB (gene 1910) (UniProt P24530); experiment: NVS_GPCR_hETB: NovaScreen (NVS) G Protein-Coupled Receptor Assay for human Endothelin Receptor Type B (ETB) (AID 2283267)
Chain of human Endothelin Receptor Type B (ETB), EDNRB (gene 1910) (P24530 whole entry, looked up): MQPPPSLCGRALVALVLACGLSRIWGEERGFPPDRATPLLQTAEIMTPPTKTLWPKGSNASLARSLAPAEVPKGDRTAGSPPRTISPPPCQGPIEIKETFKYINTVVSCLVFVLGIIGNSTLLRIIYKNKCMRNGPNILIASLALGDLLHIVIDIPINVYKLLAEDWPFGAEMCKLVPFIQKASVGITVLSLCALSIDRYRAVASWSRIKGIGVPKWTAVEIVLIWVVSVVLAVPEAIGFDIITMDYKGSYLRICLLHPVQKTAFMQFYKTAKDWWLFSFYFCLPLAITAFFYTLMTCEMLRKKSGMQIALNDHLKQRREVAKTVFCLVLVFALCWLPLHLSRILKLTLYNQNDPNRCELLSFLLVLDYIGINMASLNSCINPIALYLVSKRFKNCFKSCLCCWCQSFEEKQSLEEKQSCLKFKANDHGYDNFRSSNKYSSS
Experimental: (§1) NVS_GPCR_hETB is a biochemical, single-readout assay that uses extracted gene-proteins from Human astrocytoma cells in a cell-free assay. Measurements were taken 4 hours after chemical dosing in a 96-well plate.NVS_GPCR_hETB is one of one assay component(s) measured or calculated from the NVS_GPCR_hETB assay. It is designed to make measurements of radioligand binding, a form of binding reporter, as detected with scintillation counting signals by Filter-based radiodetection technology.Data from the assay component NVS_GPCR_hETB was analyzed into 1 assay endpoint. This assay endpoint, NVS_GPCR_hETB, was analyzed in the positive analysis fitting direction relative to DMSO as the negative control and baseline of activity. […] Furthermore, this assay endpoint can be referred to as a primary readout, because the performed assay has only produced 1 assay endpoint. […]
(§2) Binding assays used specific radioligands (tritiated, iodinated) with non-radioactive competitive displacement ligands in agonist or antagonist protocols (as indicated) and various reference compounds and inhibitors to titrate specific binding to receptors and transporters. Most enzyme assays (CYPs, kinases, phosphatases, proteases, HDACs) used recombinant protein and specific substrates (fluorescence mostly, some colorimetric and radioactive) and inhibitors, followed by a biochemical separation of substrate and product. […]

[6] = target: human Neuropeptide Receptor Y1 (NPY1), NPY1R (gene 4886) (UniProt P25929); experiment: NVS_GPCR_hNPY1: NovaScreen (NVS) G Protein-Coupled Receptor Assay for human Neuropeptide Receptor Y1 (NPY1) (AID 2283276)
Chain of human Neuropeptide Receptor Y1 (NPY1), NPY1R (gene 4886) (P25929 whole entry, looked up): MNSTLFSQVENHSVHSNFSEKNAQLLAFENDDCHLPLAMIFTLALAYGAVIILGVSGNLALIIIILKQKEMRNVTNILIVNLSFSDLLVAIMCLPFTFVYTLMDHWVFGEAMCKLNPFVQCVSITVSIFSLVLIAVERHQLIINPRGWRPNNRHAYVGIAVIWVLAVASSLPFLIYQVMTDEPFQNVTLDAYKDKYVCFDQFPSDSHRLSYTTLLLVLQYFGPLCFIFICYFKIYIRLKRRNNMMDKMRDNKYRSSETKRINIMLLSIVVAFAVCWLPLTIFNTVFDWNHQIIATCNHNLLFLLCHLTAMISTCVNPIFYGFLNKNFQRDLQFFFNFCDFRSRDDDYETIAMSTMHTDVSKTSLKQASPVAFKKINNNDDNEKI
Experimental: as §1, with “NVS_GPCR_hNPY1” for “NVS_GPCR_hETB”, “SK-N-MC” for “Human astrocytoma cells”, “1 hour” for “4 hours”, “plate.NVS_GPCR_hNPY1” for “plate.NVS_GPCR_hETB”, “NVS_GPCR_hNPY1,” for “NVS_GPCR_hETB,”
as §2

CC(C)(c1ccc(O)cc1)c1ccc(O)cc1
outcome [1]: inactive
outcome [2]: inactive

O=C(c1ccc(O)cc1O)c1ccc(O)cc1O
outcome [3]: inactive

S=C(S)NCCNC(=S)S.[Mn+2].[S-]C([S-])=NCCN=C([S-])[S-].[Zn+2]
outcome [4]: inactive

C#C[C@]1(O)CC[C@H]2[C@@H]3CCC4=CC(=O)CC[C@@H]4[C@H]3CC[C@@]21CC
outcome [5]: inactive

S=C([S-])NCCNC(=S)[S-].[Mn+2]
AC50 [6]: 13.3 µM (active)

Cc1nn(C)c(Oc2ccccc2)c1C=NOCc1ccc(C(=O)OC(C)(C)C)cc1
outcome [6]: inactive

Reference: PubChem BioAssay (EPA / NIEHS)
